HP1b chromo inh = HTS for Inhibitors of HP1-beta Chromodomain Interactions with Methylated Histone Tails | Chromobox protein homolog 1 (Homo sapiens), P83916 | AlphaScreen HP1-beta / biotin-H3K9me3 peptide binding | Potency, µM (doses to about 114 µM), without a hit: top-dose activity change, negative = inhibition, actives largely listed as inhibitors | hit rate 0.56% among 390,000; further: nearly all actives have a fitted effect of over 70% in size
Target sequence (P83916 whole entry, looked up): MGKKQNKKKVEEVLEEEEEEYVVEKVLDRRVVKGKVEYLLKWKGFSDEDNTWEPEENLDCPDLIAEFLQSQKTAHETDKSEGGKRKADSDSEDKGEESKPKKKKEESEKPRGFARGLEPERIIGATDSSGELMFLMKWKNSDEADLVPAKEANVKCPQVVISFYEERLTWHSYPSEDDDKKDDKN
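AlphaScreen: HP1-beta (50 nM) preformed 30 min with biotin-H3(1-18)K9me3 peptide (50 nM) in PBS pH 7.4, 0.01% Tween-20. Compound added for 30 min at RT, then streptavidin donor/nickel chelate acceptor beads (10 ug/mL) for 30 min.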
PLK1 PBD block = qHTS for Inhibitors of PLK1-PDB (polo-like kinase 1 - polo-box domain): Primary Screen | Serine/threonine-protein kinase PLK1 (Homo sapiens), P53350 | Plk1 PBD binding of FITC phosphopeptide, fluorescence polarization | Potency, µM, for the others: max response, negative = inhibition, hits mostly inhibitors | hit rate 2.8% among 360,000 | AID 720504, 2013; further: series mostly up to about 57 µM; on the % scale 0 is the no-effect control and ±100 the full control effect; nearly all actives have a fitted effect of over 65% in size
G9a inh = qHTS Assay for Inhibitors of Histone Lysine Methyltransferase G9a. G9a H3K9 monomethylation, AlphaScreen, 2 h. AID 504332, 2011. hit rate 8.8% among 350,000. Histone-lysine N-methyltransferase EHMT2 (Homo sapiens), Q96KQ7. Potency, µM (series often up to 102 µM), without a hit: at the highest dose activity, negative = inhibition, most hits filed as inhibitors; further: on the % scale 0 is the no-effect control and ±100 the full control effect; nearly all actives have a fitted effect of over 75% in size
Target sequence (Q96KQ7 913-1193 limits assumed): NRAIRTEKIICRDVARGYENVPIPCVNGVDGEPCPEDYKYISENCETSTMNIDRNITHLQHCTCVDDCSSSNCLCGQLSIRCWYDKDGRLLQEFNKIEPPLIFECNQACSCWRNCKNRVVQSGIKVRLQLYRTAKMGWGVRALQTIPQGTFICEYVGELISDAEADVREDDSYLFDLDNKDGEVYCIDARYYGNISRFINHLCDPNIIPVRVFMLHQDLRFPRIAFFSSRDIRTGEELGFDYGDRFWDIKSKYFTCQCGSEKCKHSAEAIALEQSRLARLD
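Quantitative HTS format: methyltransferase activity on a biotin-tagged H3K9 peptide is measured by AlphaScreen, using a rabbit anti-monomethyl-H3K9 antibody with streptavidin donor and anti-IgG acceptor beads. Final levels are 20 nM enzyme, 500 nM peptide, 20 uM SAM; 2 h RT.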
ALOX12 inh = Primary qHTS assay for inhibitors of human arachidonate 12S-lipoxygenase (ALOX12): Round 2 | Polyunsaturated fatty acid lipoxygenase ALOX12 (Homo sapiens), P18054 | purified 12hLO, xylenol orange hydroperoxide absorbance | Potency, µM (titrated, usually from 108 µM), without a hit: top-dose activity change, negative = inhibition, hits mostly inhibitors | hit rate 1.1% among 580,000 | AID 1671190, 2021; further: on the % scale 0 is the no-effect control and ±100 the full control effect
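Purified human 12hLO at 150 nM in 25 mM Hepes, 0.01% Triton X-100, pH 7.0, preincubated 15 min at room temperature with compound. Reaction started with 40 uM arachidonic acid, 30 min at room temperature. Hydroperoxide measured by Fe-xylenol orange, 573/405 nm absorbance ratio.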
BAZ2B inh = qHTS Assay for Inhibitors of BAZ2B. Bromodomain adjacent to zinc finger domain protein 2B (Homo sapiens), Q9UIF8. Potency, µM (titrated, usually from 114 µM), without a hit: top-dose activity change, negative = inhibition, most hits filed as inhibitors. AID 504333, 2011. AlphaScreen BAZ2B-H3K14Ac peptide displacement. hit rate 4.4% among 360,000; further: on the % scale 0 is the no-effect control and ±100 the full control effect; nearly all actives have a fitted effect of over 60% in size
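BAZ2B (50 nM) with biotin-H3(5-23)K14Ac peptide (50 nM) in PBS pH 7.4, 0.01% Tween-20, preformed 30 min, then compound 30 min at room temperature; top concentration 110uM. AlphaScreen streptavidin donor/nickel chelate acceptor beads (10 ug/mL final), 20 min dark, signal read.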
JMJD2A Tudor = qHTS Assay for Inhibitors of JMJD2A-Tudor Domain. hit rate 4.4% among 390,000. Potency, µM (series often up to 114 µM), inactives show top-dose activity change, negative = inhibition, most hits filed as inhibitors. AlphaScreen JMJD2A-Tudor / H3K4me3 peptide binding. Lysine-specific demethylase 4A (Homo sapiens), O75164; further: on the % scale 0 is the no-effect control and ±100 the full control effect; nearly all actives have a fitted effect of over 50% in size
* hit, by the source's call; u = inconclusive; x = no result shown; ! = not confirmed by another sample; [ ] = another dose, or the depositor's remark. Rows were chosen to be rich in hits. Some 9% of all compounds tested hit in one or more screens of this group. The call rests on the fitted dose curve; in most records, active means well fitted curve in the direction sought with a large enough effect; inconclusive means small, poorly fitted or top-dose-only effect, or another doubt; inactive means no such curve, though single readings can be large; an effect the other way counts as inactive or inconclusive. Potency means the concentration at half of the fitted maximal effect.

SMILES	HP1b chromo inh	PLK1 PBD block	G9a inh	ALOX12 inh	BAZ2B inh	JMJD2A Tudor
S=c1[nH]ncn1NCc1cccc(Br)c1	17.6%	-28.7%	x	u	x	15.8µM*
COc1ccc(N2CCN(C(=O)CN3CCN(C(c4ccccc4)c4ccccc4)CC3)CC2)cc1	-72.7%	9.6%	u	-28.6%	50.1µM*	25.1µM*
COCCNc1ncnc2ccc(-c3ccccc3C(F)(F)F)cc12	x	x	3.4%[0.501 µM]	20µM*	x	x
C[C@@H]1NC(=O)[C@H](CCCN=C(N)N)NC(=O)c2cc([N+](=O)[O-])cc(I)c2NCCC[C@@H](C(N)=O)NC1=O	0.8%	-28.0%	56.2µM*	u	-7.8%	-18.9%
CCN(CC)c1ccc(C(=O)NC(=S)N2CCN(Cc3ccc4c(c3)OCO4)CC2)cc1	-19.7%	-4.4%	39.8µM*	u	u	u
CC(C)Oc1cccc(C(=O)NC(=S)Nc2ccc(Cl)c(C(=O)O)c2)c1	-4.1%	-17.5%	x	u	-3.5%	u
Cc1ccc(NC(=O)CCN2CCN(Cc3ccccc3)CC2)cc1Br	x	x	x	50.1µM*	x	x
CC1(CCc2ccccc2)NC(=O)N(CC(=O)O)C1=O (stereo not given)	28.4%	23.8µM*	35.4%[12.7 µM]	-11.4%	-4.8%	-10.3%[11.4 µM]
O=C1NCc2ccccc2CC12CCN(Cc1ccnc3ccccc13)CC2	x	x	x	28.2µM*	x	x
COc1ccc(NC(=O)CSc2c(C)nn(-c3nnc(C)c(=O)[nH]3)c2C)cc1	40.7%	-0.7%	12.6µM*	302.1%	31.6µM*	39.8µM*
Cc1nnc(NS(=O)(=O)c2ccc(F)cc2)s1	32.5%	-24.8%	x	-16.3%	x	-5.5%
COc1ccccc1-c1nnc(SC(C(=O)c2c[nH]c3ccccc23)c2ccccc2)n1C (stereo not given)	36.7%	0.8%	79.4µM*	-15.2%	-5.8%	u
O=C(c1ccco1)[C@@H]1[C@@H]2C(=O)N(c3ccccc3)C(=O)[C@@H]2C2c3ccccc3C=CN21 (stereo not given in full)	-34.7%	u	16.1%[2.33 µM]	u	79.4µM*	50.1µM*
NC(=O)CN1C(=O)[C@@H]2CN(S(=O)(=O)c3cccs3)CCN2C1=O	x	x	x	2.0%[176 µM]	x	x
O=C(NC1CCCc2c1[nH]c1ccccc21)c1n[nH]c2c1CCCC2 (stereo not given)	x	x	x	22.4µM*	x	x
CCc1ccccc1NC(=O)c1ccc2c(O)c(S(=O)(=O)c3ccc(OC)cc3)c(=O)[nH]c2c1	-8.5%	3.36µM*	-0.6%[59 µM]	25.3%	-9.7%	20µM*
O=C1c2cccc(O)c2C(=O)c2c(O)cccc21	x	x	7.94µM*	33.6%	u	x
O=C(CCC(=O)Nc1ccc(F)cc1)N/N=C/c1ccc(F)cc1	26.5%	-7.2%	6.0%	-33.0%	36.0%	-6.4%
O=C(Nc1cccc(-c2ccc(N3CCOCC3)nn2)c1)Nc1cc(Cl)ccc1Cl	x	x	x	11.4%	x	x
O=C(N/N=C/c1ccc(-c2ccccc2[N+](=O)[O-])o1)c1cncc(Br)c1	u	-17.6%	31.6µM*	-1.5%	-36.6%	u
Cc1ccc(OCc2nnc(SCC(=O)Nc3ccc(N4CCOCC4)cc3)o2)cc1	25.0%	-1.4%	-10.9%	-13.3%	-16.9%	-12.3%
CN(C(=O)CSc1nnc(COc2ccccc2F)n1N)C1CCCCC1	-2.0%	-9.8%	11.6%	-28.1%	-3.2%	-9.5%
CC(C)C(=O)Nc1cccc(NC(=S)NC(=O)c2cccs2)c1	20.6%	-0.8%	u	4.1%	-6.3%	-9.0%
Cn1c(Cc2cccc3ccccc23)nnc1SCc1ccc([N+](=O)[O-])cc1	-8.4%	-10.3%	10µM*	u	-39.0%	u
Cc1ccc(C(=O)c2no[n+]([O-])c2C(=O)c2ccc(C)cc2)cc1	-13.5%	u	39.8µM*	-3.3%	u	-22.9%
SMILES	HP1b chromo inh	PLK1 PBD block	G9a inh	ALOX12 inh	BAZ2B inh	JMJD2A Tudor
Cc1ccccc1C1=C/C(=C(\SS/C(C(=O)c2ccc(OCC(=O)O)c(Cl)c2Cl)=C2\C=C(c3ccccc3C)SS2)C(=O)c2ccc(OCC(=O)O)c(Cl)c2Cl)SS1	20µM*	16.8µM*	x	5.62µM*	x	28.2µM*
O=C1c2cc(N3CCOCC3)nc(-c3cccc(F)c3)c2CN1CC1CC1	x	x	x	-1.4%[176 µM]	x	x
COc1cccc(CN2CCCCCCNC(=O)CC2)c1OC	x	x	x	6.2%	x	x
CCN(CC)CCC#CC(O)(c1ccccc1)c1ccccc1	28.4%	5.3%	1.6%[59 µM]	u	11.9%	0.0%
O=C(CCc1ccccc1)NNC(=O)COc1ccccc1	7.1%	-14.6%	x	24.8%	9.4%	-16.2%
CCN(CC)c1ccc(S(=O)(=O)Nc2cc(Cl)ccc2Cl)cc1NC(=S)NC(=O)C1CCCC1	u	9.47µM*	u	u	-9.6%	u
CCCN(CCC)c1cc(=O)nc2ccccn12	x	x	x	3.6%	x	x
CCN(CC)C(=O)CSc1nc(C)cc(-c2cccs2)c1C#N	1.8%	21.2µM*	10µM*	u	-15.6%	56.2µM*
CC(C)CC1C(=O)N(Cc2cn(CCC3OCCCO3)nn2)CCS(=O)(=O)N1Cc1ccc(-c2ccccc2)cc1 (stereo not given)	x	-4.0%	x	0.0%	x	x
O=C(O)CCSc1nnc(-c2ccncc2)n1-c1ccccc1	21.4%	-5.6%	-50.8%[59 µM]	0.0%	2.7%	1.1%
O=C(/C=C/c1ccccc1)n1cnnc1SC/C=C/c1ccccc1	46.8%	u	20µM*	-9.5%	8.6%	19.9%
O=[N+]([O-])c1ccccc1S(=O)(=O)N1CCCCC1	26.2%	26.7µM*	13.8%[59 µM]	1.9%	-8.0%	-12.9%
COc1ccccc1N1CCN(C(=O)COc2ccc(C)cc2Br)CC1	15.1%	-2.3%	u	u	-32.1%	-16.1%
O=C(Nc1ccc(C(=O)N2CCOCC2)cc1)C1CCC1	38.3%	-1.1%	x	3.7%	x	-0.7%
Cc1cc(NC(=O)CSc2nnc(CNC(=O)c3ccc(F)cc3)o2)no1	50.7%	-2.3%	21.0%	-1.3%	1.7%	-10.4%
CCC(C)NC(=S)Nc1ccc(F)cc1 (stereo not given)	40.5%	-15.7%	50.1µM*	23.6%	2.6%	10.7%
Cc1ccccc1C(=O)Nc1cccc(C(=O)N/N=C/c2ccccn2)c1	58.5%	4.4%	u	125.1%	6.9%	u
CCc1sc(C(=O)N(CCCOC)c2c(N)n(CC(C)C)c(=O)[nH]c2=O)cc1C	29.9%	-9.8%	0.794µM*	0.0%	-5.2%	-7.4%

Assay outcomes from PubChem.
